These results are taken from PubChem BioAssay (NCI).

Test systems include HT29 colon; SNB-75 CNS; SNB-19 CNS; U251 CNS; PC-3 prostate; SK-MEL-5 melanoma; UACC-62 melanoma; LOX IMVI melanoma; SK-MEL-28 melanoma; SK-MEL-2 melanoma; EKVX NSCLC; SN12C renal; UO-31 renal; TK-10 renal; ACHN renal; CAKI-1 renal; A498 renal; CCRF-CEM leukemia; MOLT-4 leukemia.
Common to all, as to test: NCI-60 one-dose screen, 48 h (100 = growth as untreated, 0 = no growth, -100 = all killed)
Conditions in all cases: 10 µM unless noted

Structures are written as SMILES. Compounds without any hit were thinned out: in the full panel of roughly 83,000, 20% have a hit.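 Percent growth is the endpoint: 0 to 100 indicates growth inhibition (40 means 60% inhibition), 0 means no net growth, and negative values indicate cell death.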 Unmarked numbers belong to inactive results. Active and inactive are the calls of the source. The calls were made as follows: active = growth percent below 10; inactive = the rest.

`CCOC(=O)c1c(-c2ccccc2)n2c(=O)cc(C)c3c(O)c(O)cc1c32`: the growth is 70.9% in the test on HT29 colon; 63.6% with SNB-75 CNS; 65.6% with SNB-19 CNS; 48.8% in the test with U251 CNS; 41.7% in the test with PC-3 prostate; 41.9% in the test with SK-MEL-5 melanoma. Besides, the growth was 69.4% in the test with UACC-62 melanoma; 43% in the test on LOX IMVI melanoma; 76% with SK-MEL-28 melanoma; 83.8% in the test with SK-MEL-2 melanoma; 86.6% in the test on EKVX NSCLC; 68.7% in the test with SN12C renal. Also, the growth is 51.1% in the test with UO-31 renal; 89.2% with TK-10 renal; 47% in the test on ACHN renal; 52% in the test on CAKI-1 renal; 88.6% with A498 renal; 17.1% in the test with CCRF-CEM leukemia. Besides, the growth with MOLT-4 leukemia is 36.1%.
`COc1ccc(C2=NN(C(C)=O)C(c3ccc(Oc4ccnc5cc(Cl)ccc45)c(OC)c3)C2)cc1` (centres undefined): the growth is 15.1% in the test with HT29 colon; 16.1% with SNB-75 CNS; 73.1% in the test on SNB-19 CNS; 45.7% in the test on U251 CNS; 56% in the test on PC-3 prostate; 65.8% with SK-MEL-5 melanoma. For the same compound, the growth in the test on UACC-62 melanoma was 54.7%; with LOX IMVI melanoma, 53.2%; with SK-MEL-28 melanoma it was 35.8%; in the test with SK-MEL-2 melanoma it was 42.4%; with EKVX NSCLC, 62%; in the test with SN12C renal, 68.7%. In addition, the growth with UO-31 renal was 70%; with TK-10 renal, 36.6%; in the test on ACHN renal, 22.9%; with CAKI-1 renal, 47.9%; in the test with CCRF-CEM leukemia, 85.7%; with MOLT-4 leukemia, 78.9%.
In the case of `CN1CCN(CCOc2ccc(-c3cnc4c(-c5ccc(C(F)(F)F)cc5)cnn4c3)cc2)CC1`, the growth in the test with HT29 colon was -15.5% (active); with SNB-75 CNS it was 96.1%; in the test on SNB-19 CNS, 61.4%; with U251 CNS, 1.48% (active); in the test on PC-3 prostate it was 28.3%; in the test on SK-MEL-5 melanoma, 64.4%. The growth is 72.4% with UACC-62 melanoma; -89.9% (active) in the test on LOX IMVI melanoma; 85.1% in the test with SK-MEL-28 melanoma; 63.3% in the test on SK-MEL-2 melanoma; 60.1% in the test with EKVX NSCLC; 53.7% in the test with SN12C renal. In addition, the growth in the test on UO-31 renal was 38.1%; with TK-10 renal, 67.4%; in the test on ACHN renal, 58.8%; in the test with CAKI-1 renal, 31%; with A498 renal, 69.5%; in the test with CCRF-CEM leukemia it was -13.7% (active). In addition, in the test with MOLT-4 leukemia, the growth is -51.3% (active).
`Nc1ccc([N+](=O)[O-])cc1N=C/C=C/c1ccccc1`: the growth in the test with HT29 colon is 28.6%; in the test with SNB-75 CNS, 86.6%; in the test on SNB-19 CNS, 72.2%; in the test with U251 CNS it was 56.9%; with PC-3 prostate it was 72.4%; in the test on SK-MEL-5 melanoma, 56.5%. The growth is 63.2% with UACC-62 melanoma; 49% with LOX IMVI melanoma; 94.8% in the test on SK-MEL-28 melanoma; 43.5% with SK-MEL-2 melanoma; 97.5% with EKVX NSCLC; 50.6% in the test on SN12C renal. Further, the growth in the test with UO-31 renal was 43.3%; with TK-10 renal it was 79.8%; with ACHN renal, 81.7%; in the test on CAKI-1 renal it was 73.1%; in the test on A498 renal, 79.3%; in the test on CCRF-CEM leukemia it was 18.3%. Further, the growth with MOLT-4 leukemia was 14.8%.
`COC(=O)c1c2c(c(C)[n+]([O-])c1C)C(=O)C=CC2=O`: the growth is 0.769% (active) in the test with HT29 colon; -49.1% (active) in the test with SNB-75 CNS; -23.8% (active) in the test on SNB-19 CNS; -40.8% (active) in the test with U251 CNS; 3.6% (active) with PC-3 prostate; -98.5% (active) in the test with SK-MEL-5 melanoma. The growth in the test with UACC-62 melanoma is -72.8% (active); in the test with LOX IMVI melanoma, -86% (active); with SK-MEL-28 melanoma, -82.9% (active); with SK-MEL-2 melanoma, -63.1% (active); with EKVX NSCLC it was 98.3%; with SN12C renal it was -87.7% (active). For the same compound, the growth with UO-31 renal is -64.8% (active); in the test with TK-10 renal, 72.9%; in the test on ACHN renal, -37.6% (active); in the test on CAKI-1 renal, 2.19% (active); with A498 renal, 60.8%; in the test with CCRF-CEM leukemia it was 0.622% (active). In addition, in the test with MOLT-4 leukemia, the growth is -1.84% (active).
Regarding `C#CC#CC#CC#CC#CC#CC#CC#CC[C@H]1OC[C@H](COC(=O)O[C@@H](C(=O)O[C@H]2C[C@@]3(O)[C@@H](OC(=O)c4ccccc4)[C@@H]4[C@]5(OC(C)=O)CO[C@@H]5C[C@H](O)[C@@]4(C)C(=O)[C@H](OC(C)=O)C(=C2C)C3(C)C)[C@@H](NC(=O)c2ccccc2)c2ccccc2)O1`, the growth in the test on HT29 colon was 8.74% (active); with SNB-75 CNS it was 37.6%; with SNB-19 CNS, 50.3%; with PC-3 prostate, 32.7%; in the test on SK-MEL-5 melanoma it was 60.5%; with UACC-62 melanoma it was 46.2%. For the same compound, the growth with LOX IMVI melanoma was 39.7%; in the test with SK-MEL-28 melanoma it was 52.1%; with SK-MEL-2 melanoma it was 73.9%; in the test on EKVX NSCLC it was 74.5%; in the test with SN12C renal, 46.5%; with UO-31 renal, 100%. The growth was 102% with TK-10 renal; 87.6% with ACHN renal; 77.1% with CAKI-1 renal; 50.2% in the test with A498 renal; 26.7% in the test with CCRF-CEM leukemia; 43.3% with MOLT-4 leukemia.
For `O=C1NC(=C(Cl)Cl)/C(=N/S(=O)(=O)N2CCCCC2)N1`, the growth is -75.8% (active) with HT29 colon; 93.5% in the test on SNB-75 CNS; 60.9% in the test with SNB-19 CNS; -45.1% (active) with U251 CNS; 28.5% in the test on PC-3 prostate; 82% in the test on SK-MEL-5 melanoma. Further, the growth in the test with UACC-62 melanoma is 46.6%; in the test on LOX IMVI melanoma it was -56.6% (active); with SK-MEL-28 melanoma, -32.7% (active); in the test on SK-MEL-2 melanoma, 40.7%; with EKVX NSCLC, -23.9% (active); with SN12C renal, 23.5%. Moreover, the growth in the test with UO-31 renal was 39.7%; in the test on TK-10 renal, 13.9%; in the test with ACHN renal, 26.8%; in the test with CAKI-1 renal it was 46%; in the test on A498 renal, 132%; in the test with CCRF-CEM leukemia, -63.3% (active). In the test on MOLT-4 leukemia, the growth is -48.7% (active).
`Oc1c(Cl)cc(Cl)c2ccc(Cn3cc(-c4cccc(C(F)(F)F)c4)nn3)nc12`: the growth is 70% in the test with SNB-75 CNS; 95.6% in the test with SNB-19 CNS; 93.6% in the test with U251 CNS; 83.1% with PC-3 prostate; 98.2% with SK-MEL-5 melanoma; 82.1% with UACC-62 melanoma. Moreover, the growth with LOX IMVI melanoma is 23.7%; with SK-MEL-28 melanoma, 75.9%; in the test on SK-MEL-2 melanoma it was 93.8%; in the test on EKVX NSCLC, 80.1%; in the test with SN12C renal it was 84.6%; in the test on UO-31 renal, 73.4%. The growth in the test on TK-10 renal is 99.7%; with ACHN renal it was 47.9%; with CAKI-1 renal, 31.1%; in the test with A498 renal, 91.1%; in the test with CCRF-CEM leukemia, 6.72% (active); in the test with MOLT-4 leukemia, 3.08% (active).
Take `Cc1ccc(-c2nc(C(Cl)Cl)nc3cc(C)nn23)cc1`: the growth in the test on HT29 colon is 3.2% (active); in the test on SNB-19 CNS it was 25.1%; in the test with U251 CNS it was 4.27% (active); with PC-3 prostate, 44.9%; in the test on SK-MEL-5 melanoma, 44.8%; in the test on UACC-62 melanoma, 59.5%. Besides, the growth in the test on LOX IMVI melanoma is 52%; in the test on SK-MEL-28 melanoma, 38.4%; in the test on SK-MEL-2 melanoma, 65.5%; with EKVX NSCLC it was 5.75% (active); in the test on SN12C renal it was 40.5%; with UO-31 renal, 51.3%. Moreover, the growth in the test with TK-10 renal was 29%; in the test on ACHN renal, -45% (active); in the test with CAKI-1 renal it was -14.2% (active); in the test on CCRF-CEM leukemia, 32.5%; in the test with MOLT-4 leukemia, 16.7%.
As to `COc1ccc2c(c1)c(-c1cc(-c3cn(C)c4ccc(OC)cc34)on1)cn2C`, the growth with HT29 colon was 97.3%; in the test on SNB-75 CNS, 97.8%; in the test on SNB-19 CNS, 94.5%; in the test with U251 CNS it was 93.7%; in the test on PC-3 prostate, 87.9%; with SK-MEL-5 melanoma it was 81.2%. Besides, the growth is 90.7% in the test on UACC-62 melanoma; 81.8% in the test with LOX IMVI melanoma; 94.5% in the test on SK-MEL-28 melanoma; 118% with SK-MEL-2 melanoma; 106% with EKVX NSCLC; 106% with SN12C renal. Besides, the growth is 80.6% in the test with UO-31 renal; 126% with TK-10 renal; 89.9% in the test with ACHN renal; 92.8% with CAKI-1 renal; 105% in the test with A498 renal; 91.3% in the test with CCRF-CEM leukemia. In the test with MOLT-4 leukemia, the growth was 86.3%.
For `CCOC(=O)N1CCN(S(=O)(=O)c2oc(-c3ccc(Cl)cc3)nc2C#N)CC1`, the growth was 79.3% in the test on HT29 colon; 87.9% in the test on SNB-75 CNS; 98.3% in the test with SNB-19 CNS; 95.9% in the test with U251 CNS; 93% in the test on PC-3 prostate; 97.4% with SK-MEL-5 melanoma. The growth in the test with UACC-62 melanoma was 98.8%; with LOX IMVI melanoma, 10.8%; in the test on SK-MEL-28 melanoma, 105%; in the test with SK-MEL-2 melanoma it was 83.8%; with EKVX NSCLC, 101%; with SN12C renal, 92.6%. Further, the growth is 81.5% in the test on UO-31 renal; -27% (active) with TK-10 renal; 76.1% in the test on ACHN renal; 101% in the test on CAKI-1 renal; 126% in the test with A498 renal; 1.71% (active) in the test with CCRF-CEM leukemia. In addition, the growth with MOLT-4 leukemia is 5.33% (active).
